Shown are actives, neighbours in structure and some others; about 11% of the full set was active somewhere.
NPSR antagonist: antagonists of human neuropeptide S receptor cAMP signaling | Q6W5P4 | CHO-NPSR cells, cAMP TR-FRET, antagonist mode | Potency, µM (series often up to 38.3 µM), hits mostly inhibitors | 1% of 220,000 active | AID 1461; active = well fitted curve in the direction sought with a large enough effect; inconclusive = small, poorly fitted or top-dose-only effect, or another doubt; inactive = no such curve, though single readings can be large; an effect the other way counts as inactive or inconclusive; note: nearly all actives have a fitted effect of over 50% in size
PNC inhibitor: blocks assembly of the perinucleolar compartment; PC3M PTB-GFP, PNC prevalence imaging, 16 h; active compounds read low; activity change (PNC), negative = inhibition, % at 10 µM; 3.1% of 140,000 active;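 active = readout at or below -70, meaning at least 70% loss of cells showing the perinucleolar compartment, a nuclear body marking cancer cells; inconclusive = readout between -30 and a set limit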
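Compounds are pinned in duplicate onto adhered PC3M cells stably expressing GFP-tagged PTB and incubated 16 h at 37 C. Cells are then fixed, nuclei stained with Hoechst, and PNC-positive cells counted.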
HPGD inh: inhibitors of human 15-hydroxyprostaglandin dehydrogenase (HPGD); Potency, µM, most hits filed as inhibitors; purified HPGD, NADH fluorescence kinetic, PGE2 substrate; P15428; AID 894; 4.3% of 150,000 active
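20 nM HPGD preincubated 15 min at room temperature with compound in 50 mM Tris-HCl pH 8, 0.01% Tween 20. Started with 1 mM NAD+ and 30 uM prostaglandin E2; NADH fluorescence (360/450 nm) read 5 times over 30-s intervals, last minus first.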
ALDH1A1 block: inhibitors of human aldehyde dehydrogenase 1A1; Potency, µM (titrated, usually from 75.3 µM), actives largely listed as inhibitors; 7.3% of 220,000 active; P00352; Purified ALDH1A1, NADH fluorescence, propionaldehyde substrate
IMPase cell inh: cell-permeable inhibitors of inositol monophosphatase (IMPase); inhibition (IP1 accumulation), % at 46.1 µM; CHO-M1 cells, IP1 accumulation, HTRF TR-FRET ratio; 120,000 tested, under 10 active; AID 901; P97697; active = well fitted curve in the direction sought with a large enough effect in the signal ratio, not every such curve was filed as active; inconclusive = small, poorly fitted or top-dose-only effect, or a change in a side signal; inactive = no such curve, though single readings can be large or run the other way; the % refers to the signal ratio;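 note: cells stimulated with carbachol in lithium chloride buffer; higher means more IMPase inhibition seen as more IP1 and lower FRET ratio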
Target sequence (P97697 whole entry, looked up): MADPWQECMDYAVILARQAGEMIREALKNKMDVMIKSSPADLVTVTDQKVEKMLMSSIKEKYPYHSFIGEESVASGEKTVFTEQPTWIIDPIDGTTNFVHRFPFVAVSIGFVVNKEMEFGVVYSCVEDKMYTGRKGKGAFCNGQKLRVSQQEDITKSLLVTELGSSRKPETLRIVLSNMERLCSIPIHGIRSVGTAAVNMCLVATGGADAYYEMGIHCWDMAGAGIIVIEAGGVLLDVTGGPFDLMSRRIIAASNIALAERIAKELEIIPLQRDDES
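Cellular IMPase inhibition is scored as a rise in cytosolic IP1, detected by competitive TR-FRET between d2-labelled IP1 and a europium anti-IP1 antibody. M1-expressing CHO cells were stimulated with carbachol for 30 min at 37C, with lithium (50 mM LiCl) present in the buffer.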
IMPase Li cell: cell-permeable IMPase inhibitors with lithium potentiation | 0.35% of 210,000 active | Potency, µM (titrated, usually from 59.4 µM), actives largely listed as inhibitors | AID 1457 | CHO-M1 cells, IP1 TR-FRET (IP-One), carbachol + lithium; active = well fitted curve in the direction sought with a large enough effect; inconclusive = small, poorly fitted or top-dose-only effect, or another doubt; inactive = no such curve, though single readings can be large; an effect the other way counts as inactive or inconclusive;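 note: IP1 builds up when IMPase is blocked and the TR-FRET signal falls; nearly all actives have a fitted effect of over 50% in size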
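Lithium-sensitised IP1 accumulation assay; M1-expressing CHO cells treated 30 min at 37C with compound. Competitive antibody detection by time-resolved FRET followed a 10 min room-temperature lysis step.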
Numbers stand for hits; i = inactive; ? = inconclusive; nt = not tested or not shown; ! = not confirmed by another sample. Unless noted, calls come from the whole dose curve; as a rule, active = well fitted inhibition curve with a large enough effect (not every such curve was filed as active); inconclusive = small, poorly fitted or top-dose-only effect, or another doubt; inactive = no such curve, though single readings can be large or run the other way.

SMILES | NPSR antagonist | PNC inhibitor | HPGD inh | ALDH1A1 block | IMPase cell inh | IMPase Li cell
COc1ccc(-c2nnc(SCc3cc(C)ccc3C)n2N)cc1 | i | i | ? | 22.4µM | i | i
Cc1ccccc1CN1C(=O)CS/C1=N/N=C/c1ccco1 | i | nt | nt | nt | nt | nt
O=C1OCCC1Sc1nc2cc(Cl)ccc2n1Cc1ccccc1 (configuration not stated) | i | i | i | 25.1µM | ? | i
CC(=O)Oc1ccc(C(=O)[C@H]2[C@H]3C(=O)N(c4ccc(C)cc4)C(=O)[C@H]3[C@@H]3C=CC=NN32)cc1 | i | i | ? | 20µM | nt | i
Cc1c(Cl)cccc1NC(=S)NCc1ccccc1Cl | i | i | 22µM | i | nt | i
CCC(OC(=O)c1nsc(Cl)c1Cl)C(=O)NCc1cccs1 (configuration not stated) | i | i | 25.1µM | i | i | i
CN(Cc1ccncc1)C1CC(=O)N(c2ccc(F)cc2)C1=O (configuration not stated) | i | nt | nt | 18µM | nt | i
O=C(c1ccc2ccccc2c1)N1CCN(c2ccc(C(F)(F)F)cn2)CC1 | i | i | i | 15.8µM | i | i
COC(=O)c1nn(-c2ccc(OC)cc2)c(=O)cc1NN | i | nt | nt | i | nt | i
FC(F)Oc1ccc(NC(=S)NCc2ccccc2)cc1Cl | i | i | 14µM | ? | i | i
COc1ccc(CNC(=O)c2cccnc2Sc2ccc(Cl)cc2)cc1 | i | i | i | ? | i | i
Cc1ccc(S(=O)(=O)NNC(=O)CCC(=O)Nc2ccc(C)c(C)c2)cc1 | i | i | i | i | i | i
COc1cc(C2C(C#N)=C(N)N(c3ccc(F)cc3)C3=C2S(=O)(=O)CC3)ccc1O (configuration not stated) | i | nt | nt | i | nt | i
Cc1ccsc1/C=C1\CCc2ccccc2C1=O | i | i | i | ? | i | i
O=c1c2ccccc2nnn1CSc1ccc2ccccc2n1 | i | -104 | i | i | nt | i
O=C(O)/C=C/C(=O)Nc1ccccc1SC(F)(F)F | i | ? | ? | 11µM | i | i
O=C(COC(=O)c1ccc([N+](=O)[O-])s1)Nc1ccc(Cl)cn1 | i | ? | i | ? | nt | i
Cc1ccc(NC(=O)c2cc(S(=O)(=O)c3ccccc3)ccc2Cl)cc1 | i | i | i | 10µM | i | i
O=C1CCCN=C(Nc2ccc(F)c(Cl)c2)S1 | i | nt | nt | nt | nt | nt
COc1cc(C(CCN2CCCC2)c2c(OC)cc(OC)c3ccc(=O)oc23)cc(OC)c1OC (configuration not stated) | i | nt | nt | nt | nt | nt
CCc1cccc(CC)c1-n1c(SCC(=O)c2c(N)n(C)c(=O)n(C)c2=O)nnc1-c1cccnc1 | i | -134.0 | i | i | nt | ?
COc1ccc(S(=O)(=O)CCC(=O)Nc2cc(C)ccc2OC)cc1 | i | nt | nt | 25.1µM | nt | i
CN1CCN(C(=O)NC2CCCCC2)CC1 | i | ? | i | ? | i | i
CN(C)S(=O)(=O)NCCNC(=O)c1cc(OCC(F)(F)F)ccc1OCC(F)(F)F | i | nt | nt | i | nt | ?
COc1ccc(OCC(=O)OCC(=O)N2CC(=O)Nc3ccccc32)cc1 | i | nt | nt | i | nt | nt
C=CCSc1nnc(Cc2c(C)[nH]c3ccccc23)o1 | i | i | i | i | i | i
CN(C)CCCN1c2ccccc2Sc2ccc(Cl)cc21 | ? | -110! | i | i | i | i
O=C(Nc1ccc(S(=O)(=O)Nc2ncccn2)cc1)c1nn(Cc2ccccc2)c(=O)c2ccccc12 | i | nt | nt | nt | nt | nt
CCS(=O)(=O)NCc1csc(-c2ccccc2)n1 | i | ? | ? | i | i | i

Screens (PubChem)
